# In all, about 16,000 sequences were measured (“Z-score”: median about -0.37, highest 2% from about 3.2 on). Shown is part of a subset that was picked to be rich in the highest values.
# Test system: RBM10 RRM1-ZnF (GST-tagged construct)
# Test: RNAcompete 7-mer binding Z-score; higher = stronger binding preference
# Procedure: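 RNAcompete: 20 pmol GST-tagged RBM10 RNA-binding constructs were incubated with a designed RNA pool of about 241,000 sequences up to 41 nt (1.5 nmol) on glutathione beads for 30 min at 4 °C and washed. Bound RNAs were identified by microarray hybridisation. Each RNA 7-mer is scored by a one-sided Z-score of its enrichment, computed over probes that contain the 7-mer within longer pool sequences.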
row,Sequence,RNAcompete 7-mer binding Z-score
1,GCAUUCU,-0.785
2,GAGCUGG,1.88
3,GGGAGGG,4.74
4,GUAGAUG,1.93
5,CCGGGGU,2.08
6,UUGUUUG,0.0138
7,GUUUGGG,3.59
8,UGCGGGC,1.13
9,CGGGUUG,2.79
10,AUGGGUG,4.03
11,AUGGGUC,2.19
12,CGUGGUG,1.52
13,CGGUAGG,1.82
14,CUCGCAG,-0.11
15,AGUGGAA,3.24
16,UAUGUGA,0.118
17,GGCGGGG,3.96
18,AGUUGCU,-0.334
19,GAGGGGC,2.44
20,GGGGUGG,4.71
21,UGUAGGG,3.6
22,UCCAGUU,-0.639
23,AGCGGAU,3.22

row,Sequence,RNAcompete 7-mer binding Z-score
1,GGCCUAU,-0.565
2,AACGGGU,3.03
3,GCUGGGU,2.3
4,UUUUAAC,-0.818
5,ACGGGAU,2.02
6,CGGGGUC,2.14
7,UCUGGGA,0.508
8,AGUCUAC,-0.584
9,CGAAGGA,1.62
10,CAUAGGG,1.51
11,CACGGGA,1.5
12,CCCUGGA,-0.123
13,UGUGGAA,2
14,AGCUAAG,-0.035
15,AAGGAAG,3.84
16,UGGGGGG,4.02
17,ACGAUUA,-0.366
18,GACGAAC,-0.181
19,CAGCGCG,-0.324
20,GGUUAGU,1.7
21,GGGUAAC,2.4
22,GUUUGUG,0.865
23,GCCGUUA,-0.607

row,Sequence,RNAcompete 7-mer binding Z-score
1,AUGGGGC,2.81
2,CCUAGUG,-0.266
3,CCACUGG,-0.152
4,GGGUUGA,3.8
5,AAGGAUA,2.99
6,UUGGGUA,2.33
7,AGGGGAG,2.9
8,GGAGUUG,2.64
9,UGUGCCA,-0.542
10,UGUAAAG,0.173
11,CUCAAUA,-0.802
12,UGUGGGA,2.87
13,CUGGGUG,1.83
14,GCUGGGA,2.03
15,AGAGCGG,1.43
16,AUGGGAU,3.45
17,CGUGCUG,-0.149
18,UGGGGUC,2.57
19,GUGGGUU,3.11
20,CCAUGGU,0.254
21,AUGUGGC,0.586
22,AACCAUC,-0.763
23,UUGGGUG,3.83

row,Sequence,RNAcompete 7-mer binding Z-score
1,GGGGGGG,3.4
2,CUGUUAA,-0.779
3,CCCACUG,-0.483
4,GGGCGGU,2.28
5,AUCUACA,-0.568
6,GGUGGAG,4.02
7,GGUGGCA,2.02
8,GAGGAAU,1.58
9,UAUUGGC,-0.201
10,GGGCAGC,1.32
11,GCAGGGG,3.32
12,AGCGGAA,2.07
13,ACUAGGA,0.719
14,GAGGAAG,3.26
15,GGGGUAA,4.14
16,GGCUUUA,-0.418
17,GAUGGGU,3.53
18,GAUAUAU,-0.178
19,GUUUGGA,1.36
20,AUGAGGU,1.9
21,GGCUUAG,0.527
22,UAUGGCG,0.537
23,GUCGGCU,-0.0252

row,Sequence,RNAcompete 7-mer binding Z-score
1,GCGGUUA,1.32
2,GUGCUAA,0.153
3,UUUAGGC,-0.321
4,ACACUUG,-0.535
5,UAAAUAG,-0.0674
6,UCCAUUA,-0.75
7,GGGAGUG,3.73
8,UUUAUGG,0.303
9,AGCAUAA,-0.292
10,UGGAGGG,4.07
11,UGGAUGA,2.17
12,AAUAGGU,1.37
13,GAGGAUG,3.1
14,AUACGAA,-0.194
15,CGGAAGC,0.283
16,UGUUAUC,-0.457
17,AGAGGGG,2.11
18,GGGUAGC,2.73
19,GAGGAAA,2.27
20,GUGGCGC,0.992
21,UGGGUGA,3.38
22,CGGUUAG,0.881
23,UCAACAC,-0.461

row,Sequence,RNAcompete 7-mer binding Z-score
1,UCGGGAG,1.12
2,UUCAAAU,-0.607
3,AGGGAAU,3.05
4,UAGGGGA,3.71
5,UGGGGUA,3.56
6,UAGGGAA,3.15
7,GUAAGGC,1.67
8,AUGUAAG,0.397
9,AUCGGGU,1.7
10,GCGGGGA,3.67
11,UACGAGU,-0.155
12,UAACUAU,-0.617
13,GAUGGAU,2.6
14,CAUAAGA,-0.513
15,GCGGUGU,1.1
16,CUAUCGG,-0.5
17,CUUGGGU,1.38
18,CCCUUCA,-0.776
19,UAGGAGA,1.94
20,UGAAAAG,0.381
21,UUUCGUA,-0.779
22,UGGGCAG,2
23,GGGGGGA,3.3

row,Sequence,RNAcompete 7-mer binding Z-score
1,CGGAGGU,2.41
2,GCUUCCC,-0.665
3,AGGAUAG,2.16
4,GGGAUGU,3.21
5,GCUAACA,-0.399
6,AGGAGGU,2.47
7,GUUGGGG,4.26
8,AGCAUGA,-0.119
9,GGUGCGG,2.92
10,AAUAUGG,1.09
11,GAAGUUA,0.309
12,UAGUCAU,-0.444
13,UCUUGAA,-0.785
14,ACUCUUU,-0.844
15,AGGGUAC,2.1
16,AUGGGUU,2.89
17,UGGUGUG,2.77
18,UUGAGGA,1.14
19,CCCCAAA,-0.6
20,AGGGUGA,4.19
21,CGGAAAG,1.84
22,CAAGGUG,1.76
23,AAGAAGG,3.54

row,Sequence,RNAcompete 7-mer binding Z-score
1,CGGAAGA,0.923
2,AUGGAUA,2.89
3,AAUAGGC,0.192
4,AGGUGAU,1.8
5,GGCUCAU,-0.318
6,GUGGAGU,2.67
7,UAUGGGU,2.81
8,GGGAAGA,3.86
9,AAUGGUG,2.79
10,UCGGUGA,0.452
11,AACCGGC,-0.6
12,GGGGAAG,4.31
13,CAGUGAG,0.706
14,GCGUUUA,-0.535
15,GCAGCGC,-0.178
16,AAGGUAU,2.13
17,GAGGAGG,2.97
18,GUUGAGC,0.706
19,UGGGUGG,4.14
20,UGUUGAG,0.716
21,CCUGAGG,0.339
22,UCUAAGG,-0.00896
23,UCACUUA,-0.724

# Source: the supplement of paper PMC5499739
